Screens: PubChem, several laboratories
aSyn 5UTR inh – MLPCN primary screen, SNCA 5' untranslated region; alpha-synuclein 5'UTR reporter, inhibitor activity; inhibition, % (tested at 7.5 µM); AID 1813, 2009; actives 0.82% (n = 300,000); in the data active = inhibition above about 60%; inconclusive = no clear call, values can overlap the other calls;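 note: H4 neuroglioblastoma cells stably carrying SNCA 5'UTR luciferase fusion; 0% = DMSO wells and 100% = positive control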
HSP90 inh – HSP90 inhibitors, primary screen, cell lysate, luminescence; Rabbit reticulocyte lysate, luciferase refolding luminescence, 3 h; Heat shock protein HSP 90 (rabbit reticulocyte lysate; luciferase refolding); inhibition, % at 5.6 µM; actives 0.91% (n = 290,000);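 active = inhibition above the screen-wide mean plus 3 SD, computed separately per campaign, cut at about 16% in these data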;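 note: 0% = DMSO wells and 100% = 60 µM geldanamycin wells; inhibitors lower the luminescence because luciferase stays unfolded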
TRAIL sens C8 – viability loss with TRAIL in NB7+C8 cells, primary screen, TRAIL sensitizer project, cell-based, ATPlite luminescence | inhibition (viability loss, TRAIL sensitization), % at 10 µM | actives 1% (n = 360,000) | AID 624354, 2012;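 active = compounds causing at least 50% loss of cell viability in the single-dose screen, relative to plate controls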
HIF-2a inh – HIF-2a reporter inhibitors, primary screen, luminescence, 786-0 RCC cells; AID 624352, 2012; inhibition, % at 18.8 µM; 786-0 RCC cells HIF-2a reporter, luciferase luminescence, overnight; actives 0.72% (n = 360,000);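 active = inhibition of the luminescence signal of 40% or more relative to plate controls, in a single-dose primary screen at 18.75 µM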
TWEAK Fn14 block – inhibitors of TWEAK-Fn14 signaling, primary screen, luciferase reporter cells, uHTS; inhibition, % at 10 µM; actives 2% (n = 360,000); TWEAK-stimulated Fn14 reporter cells, luciferase luminescence, 8 h; in the data active = inhibition above about 50%
TROY NFkB inh – inhibitors of TROY-driven NF-kB signaling, primary screen, Q293 LMP1-TROYcd cells, NF-kB luciferase, uHTS. Q293 LMP1-TROYcd NF-kB luciferase reporter, 4 h. AID 1347056, 2019. actives 0.98% (n = 360,000). inhibition, % at 10 µM;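 active = compounds whose plate-normalised and pattern-corrected inhibition of the luciferase reporter signal at the single screening dose is 50% or more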
HSP90 confirm – HSP90 inhibitors, confirmation, cell lysate, luminescence | actives 64% (n = 2,300) | shares compounds with HSP90 inh | inhibition, % at 5.9 µM | rabbit reticulocyte lysate, luciferase refolding luminescence, 3 h | AID 1846, 2009; in the data active = inhibition above about 18%;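 note: 0% = vehicle wells and 100% = reference inhibitor wells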
FLuc counter – firefly luciferase inhibitors, HSP90 counter-screen, confirmation, artefact control for HSP90 inhibitor project, biochemical, luminescence, triplicate; shares compounds with HSP90 inh; purified native firefly luciferase; inhibition, % at 5.9 µM; actives 48% (n = 2,300); AID 1847, 2009;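 active = inhibition above the mean inhibition of all tested sample wells plus 3 SD, cut at about 10% in these data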;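 note: 0% = DMSO with luciferase and 100% = wells lacking luciferase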
Target sequence (P08659 whole entry, looked up): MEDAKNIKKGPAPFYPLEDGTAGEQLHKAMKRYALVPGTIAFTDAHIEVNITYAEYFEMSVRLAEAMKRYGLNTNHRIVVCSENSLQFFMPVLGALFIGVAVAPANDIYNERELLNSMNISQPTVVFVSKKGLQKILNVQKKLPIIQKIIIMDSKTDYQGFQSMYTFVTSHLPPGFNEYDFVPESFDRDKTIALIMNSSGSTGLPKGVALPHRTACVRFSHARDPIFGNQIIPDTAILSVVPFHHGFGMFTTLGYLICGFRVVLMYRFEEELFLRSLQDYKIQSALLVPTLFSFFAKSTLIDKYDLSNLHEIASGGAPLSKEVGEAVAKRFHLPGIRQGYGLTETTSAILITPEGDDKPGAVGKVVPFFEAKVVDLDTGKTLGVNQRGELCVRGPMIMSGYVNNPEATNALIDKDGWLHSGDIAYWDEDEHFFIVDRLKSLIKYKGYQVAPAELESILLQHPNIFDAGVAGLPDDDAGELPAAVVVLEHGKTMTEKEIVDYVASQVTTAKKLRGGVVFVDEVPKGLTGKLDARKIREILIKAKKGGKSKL
Active calls of the source: *; ? = inconclusive; / = not tested or not shown. Only some compounds are listed: those with a hit (about 3.9% of all), similar ones and a draw of the others.

SMILES	aSyn 5UTR inh	HSP90 inh	TRAIL sens C8	HIF-2a inh	TWEAK Fn14 block	TROY NFkB inh	HSP90 confirm	FLuc counter
CCOc1ccc(OCC(=O)Nc2nccs2)cc1	69.2*	54.0*	65.6*	37.6	84.9*	64.7*	77.3*	69.8*
COc1cc(OC)cc(C2C(C#N)=C(N)Oc3n[nH]c(-c4cccnc4)c32)c1 (stereo not drawn)	6.1	17.6*	-8.4	13.5	8.7	3.5	-2.8	-1.6
Cc1nc(NC(=O)c2ccco2)sc1C(=O)O	-18.3	54.3*	5.6	22.2	59.4*	35.7	64.0*	-13.1
COc1ccc(C(CC(=O)O)NC(C)=O)cc1OC (stereo not drawn)	-1.8	18.0*	8.8	9.4	8.9	3.3	4.4	-7.5
CC(c1nc2ccccc2[nH]1)n1c(=O)c(-c2ccco2)nc2ccccc21 (stereo not drawn)	/	/	-1.2	1.5	/	/	/	/
O=C(NCc1ccccn1)c1cccn1-c1ncc(C(F)(F)F)cc1Cl	-5.9	41.2*	-3.9	10.2	15.8	-3.9	2.6	-1.5
CCOC(=O)c1csc(COc2ccc(OC)cc2)n1	-53.1	20.3*	5.7	-13.9	-28.6	-15.5	51.9*	-13.1
Cc1ccc(C(=O)O/N=C(\N)c2ccccn2)c(Cl)c1	107.6*	94.0*	90.6*	73.4*	105.0*	85.5*	96.0*	90.9*
CCN1C(=O)S/C(=C/c2ccc(Oc3ccc([N+](=O)[O-])cn3)c(OC)c2)C1=O	1.4	-0.8	8.9	-23.2	11.1	18.1	/	/
CCN1CCN(Cc2ccc(NC(=O)c3ccc(C)c(NC(=O)c4cccc(-c5cn[nH]c(=O)c5)c4)c3)cc2C(F)(F)F)CC1	-7.9	19.5*	38.3	24.4	-187.7	-31.5	18.7*	-7.9
Cc1ccc(Sc2ncnc(N)c2[N+](=O)[O-])cc1	-30.3	-1.2	-4.8	-18.1	43.3	14.0	/	/
O=C(NCCN1CCC(n2c(=O)[nH]c3ccccc32)CC1)c1cccc(Cl)c1	/	/	9.1	-3.6	4.0	-13.2	/	/
COc1ccc(N(CC(=O)NCc2ccc(F)cc2)C(=O)Cn2nnc(-c3ccc(C)o3)n2)cc1OC	-14.2	49.1*	-8.4	14.2	29.3	15.5	0.0	-2.7
COc1ccc(N(/N=C2\Sc3ccccc3C2=O)C(C)=O)cc1	-142.7	19.6*	6.8	-232.4	1.8	9.4	73.1*	-18.9
CCCCOC(=O)CSc1nc(N)c(C#N)c(-c2ccc(OC)cc2)c1C#N	-25.7	24.6*	1.2	31.4	16.9	0.2	4.6	-6.1
O=c1cc(CO)[nH]nc1CO	/	/	-12.1	4.4	-8.0	-9.4	/	/
Cc1cccc(C#CC2=CC(=O)CC(C)(C)C2)c1	/	/	8.4	-52.8	-7.3	-45.4	/	/
Cc1ccnc(SC2CC(=O)N(c3ccc(C(C)C)cc3)C2=O)n1 (stereo not drawn)	6.8	32.3*	-8.9	4.4	-9.1	12.7	-6.9	-5.1
C[C@@H]1COc2cc(N3CCC[C@@H]3CO)ccc2S(=O)(=O)N1	/	/	14.3	10.5	12.2	7.3	/	/
COC(=O)c1ccc2nc(NC(=O)C3CCCCC3)sc2c1	-104.9	18.2*	2.2	23.7	-32.8	-55.1	35.2*	-17.3
c1ccc(CNc2ncnc3scc(-c4cccs4)c23)nc1	22.2	-2.7	15.9	29.9	49.0	42.8	/	/
COc1ccccc1-c1noc2c1C(=O)N(Cc1cn(Cc3ccccc3)nn1)CC2	/	/	-4.6	6.9	4.7	4.2	/	/
CCOC(=O)C1c2cccc(O)c2CCN1C(C)=O (stereo not drawn)	/	/	-19.7	10.0	37.9	15.7	/	/
COc1ccc2[nH]c3c(c2c1)CCN1C(=O)C(CC(=O)NCc2cccc(C(F)(F)F)c2)C[C@H](C(=O)N2CCCCC2)[C@@]31CCc1ccccc1 (stereo partly drawn)	/	/	13.8	11.6	35.4	8.8	/	/
O=C(c1cccs1)N1CCN=C1SCc1ccccc1	-35.7	-1.2	1.3	-25.0	-1.4	-2.3	/	/
